High-throughput results: PubChem BioAssay, Broad Institute
The list is not random: actives were taken first. Their share in the collection is about 3.1%.
Env fusion inh: inhibitors of HIV-1 Env-driven cell-cell fusion, primary screen, HeLa-JRFL effector, CEM21 target cells, luciferase; inhibition, % at 12.3 µM; AID 651610, 2012; hit rate 1.1% among 360,000;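 active = mean replicate inhibition score of at least 50 and every replicate individually at or above 50; inconclusive = only one of the two criteria met; inactive = mean below 50 and not all replicates reaching 50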;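 note: 0% = plate neutral controls and 100% = maraviroc near 300 nM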
INS-1E GSIS act: GLuc luminescence reporter in INS-1E cells, primary screen for activators of glucose-dependent secretion of insulin | hit rate 0.61% among 370,000 | activation, % at 16.6 µM | AID 743287, 2014 | INS-1E GLuc reporter insulin secretion, 2-3 h;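 active = lowest replicate activation of at least 40%, so every replicate reaches that level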;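 note: 0% = median of neutral control wells and 100% = median of IBMX positive control wells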
miR122 inh: miR-122 Renilla sensor signal increase in Huh7, primary screen, miR-122 inhibitor project, cell-based, single point, plate reader; Huh7 miR-122 Renilla luciferase sensor, 48 h; neutral wells = 0, positive control = 100; activation (reporter increase), % at 12.5 µM; hit rate 0.3% among 340,000; AID 602342, 2012;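 active = mean replicate activation score at least 90 and every replicate individually at or above 90; inconclusive = only one of the two criteria met; inactive = neither criterion met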;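 note: higher luciferase means less miR-122 activity so hits act as miR-122 inhibitors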
EWS-Fli inh: EWS/Fli-driven NR0B1 reporter inhibitors, primary screen, A673 cells, NR0B1 luciferase, luminescence, MLPCN library. viability-normalised. inhibition, % at 12.6 µM. hit rate 0.67% among 350,000. AID 651661, 2012;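 active = mean inhibition of at least 50% after viability correction, with every replicate also passing that limit; inconclusive = mean reaches 50% but only one of two replicates passes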;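 note: firefly luciferase signal divided by Alamar Blue viability fluorescence both relative to DMSO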
C2C12 statin: suppressors of statin myotoxicity in C2C12 myotubes, primary screen, cell-based, single point, plate reader. C2C12 myotubes + simvastatin, ATP luminescence, 48 h; scaled: DMSO 0, geranylgeraniol control 100. rescue of ATP level, % at 7.49 µM. hit rate 0.78% among 330,000;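 active = mean ATP rescue above about 67%, or every replicate alone reaching that limit, limit read from the data, passing the limit was not always enough; inconclusive = no clear call, values can overlap the other calls; inactive = mean under the limit and some replicate under it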;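 note: myotubes were challenged with 10 µM simvastatin during compound exposure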
PAX8 inh HTS: inhibitors of PAX8-driven TPO luciferase reporter, primary screen, RMG-I cells, single concentration | SteadyGlo, 24 h | inhibition, % at 12.6 µM | hit rate 1.2% among 360,000;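 active = mean replicate inhibition at least 60% with every replicate also reaching 60%; inconclusive = only one of the two criteria is met; inactive = mean below 60% and not all replicates reaching 60%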;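 note: luciferase light reporting Pax8 driven TPO promoter activity; plate controls were median of neutral control wells for no effect and mitoxantrone controls for full effect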
Active calls of the source: *; ? = inconclusive; . = no result shown; ! = not active in a repeat; [ ] = remark or other dose.

SMILES	Env fusion inh	INS-1E GSIS act	miR122 inh	EWS-Fli inh	C2C12 statin	PAX8 inh HTS
COc1c(S(=O)(=O)NCCCn2ccnc2)ccc(Cl)c1Cl	6	9	125*	-5	4	5
COc1cccc(NC2c3ccccc3C(=O)N2Cc2ccccc2Cl)c1 (configuration not stated)	36	-2	.	5	.	2
CCCN(CCC)c1ncnc2nc[nH]c12	62*	24	2	-9	18	-28
O=C(Nc1ccc(S(=O)(=O)NCc2cccnc2)cc1)c1ccco1	65*	.	7	.	4	.
C[C@@H]1CCCCO[C@@H](CN(C)S(C)(=O)=O)[C@H](C)CN([C@@H](C)CO)C(=O)c2cc(NS(C)(=O)=O)ccc2O1	14[16.7 µM]	3	5[16.7 µM]	-24	.	-23
C[C@@H]1CN([C@@H](C)CO)S(=O)(=O)c2ccc(/C=C/c3ccccc3)cc2O[C@@H]1CN(C)C(=O)CN1CCOCC1	-3[16.7 µM]	4	-21[16.7 µM]	-5	-1	-6
C=CCN1C(=O)C2C(C(=O)NC)C3C=CC2(O3)C1C(=O)NCc1ccc(OC)cc1 (configuration not stated)	.	.	-1	.	105*	.
COC(=O)C1=C(C)N(Cc2cccc(C(F)(F)F)c2)C(=NCc2cccc(C(F)(F)F)c2)NC1c1ccc(Cl)cc1 (configuration not stated)	?	785*	.	30	.	56
Cc1noc(C)c1S(=O)(=O)N1CCC(C(=O)N2CCN(c3ccccc3Cl)CC2)CC1	.	.	-4	.	137*	.
CN(C)C(=O)c1cccc(-c2ccc(C3[C@@H]4CN(C(=O)c5ccccn5)C[C@H]3N4)cc2)c1 (some centres not stated)	.	13	.	58*!	.	-6
CC(=NNC(=S)N1CCCCC1)c1cccc(C)n1	4	8	.	4	.	4
C[C@H](CO)N1C[C@H](C)[C@H](CN(C)C(=O)Cc2ccccc2)OCCCC[C@H](C)Oc2ccc(NS(=O)(=O)c3ccccc3)cc2C1=O	-68[16.7 µM]	-23	-7[16.7 µM]	60*	.	-5
CN(C)CC(=O)Nc1ccc2c(c1)[C@H]1C[C@@H](CC(=O)NC3CCCCC3)O[C@H](CO)[C@H]1O2	-12[16.7 µM]	9	5[16.7 µM]	2	-2	-8
CC[n+]1c(/C=C/c2ccc(N(C)C)cc2)ccc2ccccc21	14	-36	.	48	.	90*
CC(C)NC(=O)N(C)C[C@@H]1OCCCC[C@@H](C)Oc2ccc(NC(=O)Nc3ccc(C(F)(F)F)cc3)cc2C(=O)N([C@@H](C)CO)C[C@H]1C	.	-1	.	-5	.	49
C[C@H]1CN([C@@H](C)CO)C(=O)c2cc(-c3ccc(F)cc3)cnc2O[C@H]1CN(C)Cc1cncnc1	-30[16.7 µM]	-1	6[16.7 µM]	-4	3	.
O=C(C(c1ccccc1)c1ccccc1)N1CCOCC1	.	.	213*	.	-5	.
O=C(O)C[C@@H]1C[C@H]2c3cc(NC(=O)Nc4ccc(C(F)(F)F)cc4)ccc3O[C@H]2[C@H](CO)O1	2[16.7 µM]	4	8[16.7 µM]	-2	3	-1
Cc1ccc(S(=O)(=O)Nc2cccc3c2O[C@H](CN(C)C)[C@@H](C)CN([C@@H](C)CO)C3=O)cc1	-3[16.7 µM]	-2	8[16.7 µM]	1	15	-2
CCN(CC)CCCNc1nc(-c2ccccc2)nc2ccccc12	-16	.	3	.	-31	.
C[C@H](CO)N1C[C@H](C)[C@@H](CN(C)CC2CC2)Oc2ccc(NC(=O)CCCCCC(=O)Nc3ccccc3N)cc2CC1=O	.	3	.	.	.	15
Cc1cccc(NC(=O)Cn2nnc3sc4c(c3c2=O)CC(C)(C)OC4)c1	-7	-29	3	1	.	17
CCOc1cc(C(=O)Nc2cc(C)ccc2OC)ccc1OCC(=O)N1CCCCC1	-9	1	-7	.	115*	9
NS(=O)(=O)c1ccc(NC(=O)c2cc(Cl)sc2Cl)cc1	4	5	12	8	23	63*
C[C@H]1CCCCO[C@H](CN(C)C(=O)Cc2ccccc2)[C@@H](C)CN([C@@H](C)CO)C(=O)c2cc(NS(=O)(=O)c3ccccc3)ccc2O1	-17[16.7 µM]	-28	2[16.7 µM]	1	.	11
SMILES	Env fusion inh	INS-1E GSIS act	miR122 inh	EWS-Fli inh	C2C12 statin	PAX8 inh HTS
CCOC(=O)c1cnc2c(-c3ccc(Cl)cc3)c(C)nn2c1N	.	.	3	.	87*	.
CC(C)C[C@H](NC(=O)c1nc[nH]c1C(=O)N[C@@H](CCCCNC(=O)OC(C)(C)C)C(=O)OC(C)(C)C)C(=O)OC(C)(C)C	26	.	-5	37	4	102*
O=C(NNS(=O)(=O)c1ccc(F)cc1F)C1Cc2c(ccc3ccccc23)O1 (configuration not stated)	97*	.	.	.	.	28
CCCCCCCCCCCCCCCC(O)C[N+](C)(C)CCO (configuration not stated)	16	363*	.	6	.	.
O=C1c2cccnc2-c2ncccc21	.	.	3	.	.	.
CC(=O)N1CCc2cc(Br)cc(S(=O)(=O)NCc3ccc(Cl)cc3)c21	-1	-2	110*	-13	-7	4
C[C@H](CO)N1C[C@H](C)[C@H](CN(C)S(=O)(=O)c2ccccc2)Oc2ccc(NC(=O)Nc3cccc4ccccc34)cc2CC1=O	85*[16.7 µM]	4	-7[16.7 µM]	0	1	6
Cc1cc(C)c(NC(=O)Cn2nnc(C(=O)NCc3ccc4c(c3)OCO4)c2N)c(C)c1	.	.	2	.	92*	.
O=C(Nc1ccc(Br)cc1)c1cc2ccccn2n1	-105	54*	.	-106	.	-171
C[C@@H]1CCCCO[C@H](CN(C)Cc2ccc3c(c2)OCO3)[C@H](C)CN([C@@H](C)CO)C(=O)c2cc(NC(=O)Nc3ccc4c(c3)OCO4)ccc2O1	14[16.7 µM]	-18	4[16.7 µM]	4	.	33
Cc1ccc(CNc2nc(C)nc3sc4c(c23)CCC4)cc1	74*	-15	12	.	-47	.
CCN1CCCC1Cn1cnc2c([nH]c3cccc(Cl)c32)c1=O (configuration not stated)	.	14	-2	.	7	.
